Experimental data as given in PubChem BioAssay AID602393 (Broad Institute, 2012).
The whole screen tested about 350,000 compounds, of which about 7,000 (2%) were called active. The sample holds actives, similar compounds and a random draw of the others, so the mix is not that of the screen. Unmarked numbers belong to inactive results. Cut-off read from the data, not from the text of the source: active = activation above about 40%; inconclusive = no clear call, values can overlap the other calls; inactive = below that.

Assay: Bmi1 luciferase reporter increase in mESCs, primary screen, esBAF inhibitor project, mouse ES cells, Bmi1 luciferase knock-in, single point (AID 602393);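 note: 0% = median of the plate's neutral control wells and 100% = double that signal; a rise in the Bmi1 reporter signal indicates esBAF inhibition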
Conditions: 24 h, at 12.5 µM, stronger effect = higher value, 100% = twice the neutral-well signal

Question: Which reporter increase does the source give for `C[C@H]1CN([C@@H](C)CO)C(=O)c2cccc(NC(=O)Nc3ccccc3)c2O[C@H]1CN(C)Cc1ccc(C(F)(F)F)cc1` here?
Answer: -0.852%

Question: Which reporter increase does the source give for `Cc1ccc(CC2CC(=O)N(c3ccc4c(c3)OCCO4)C2=O)cc1` (stereo unspecified) here?
Answer: 11.3%

Question: Which reporter increase does the source give for `CC(C)NC(=O)N(C)C[C@@H]1Oc2c(cccc2N(C)C)C(=O)N([C@@H](C)CO)C[C@H]1C` here?
Answer: -5.01%

Question: For `O=C(O)c1cc([N+](=O)[O-])c(Nc2cccc3ccccc23)c([N+](=O)[O-])c1`, which reporter increase is on record?
Answer: 15.6%

Question: With `COc1cccc(S(=O)(=O)N[C@H]2C=C[C@H](CC(=O)NC3Cc4ccccc4C3)O[C@H]2CO)c1` as the molecule, how does the reporter increase read?
Answer: -3.77%

Question: Which reporter increase does the source give for `O=C(NCCCN1CCCCCC1)c1ccc(N2CCCC2=O)cc1` here?
Answer: -4.86%

Question: Which reporter increase does the source give for `C[C@H](CO)N1C[C@H](C)[C@H](CN(C)C(=O)NC2CCCCC2)OCCCC[C@H](C)Oc2ccc(NC(=O)Nc3ccc4c(c3)OCO4)cc2C1=O` here?
Answer: 55.8% (active)

Question: With `C/C=C/c1cnc2c(c1)C(=O)N([C@H](C)CO)C[C@H](C)[C@@H](CN(C)C(=O)c1cccc(F)c1)O2` as the molecule, how does the reporter increase read?
Answer: 1.29%

Question: With `C=CCn1c(SCn2nnc3ccccc3c2=O)nnc1-c1ccc(Cl)cc1` as the molecule, how does the reporter increase read?
Answer: -8.46%

Question: Which reporter increase does the source give for `Cc1ccc(CNC(=O)C(=O)c2cn(CC(=O)N3CCOCC3)c3ccccc23)cc1` here?
Answer: 20.4%

Question: Which reporter increase does the source give for `CCOc1ccc2c(c1)C(c1ccc(C)cc1)=NNC(c1ccc(C)cc1)=N2` here?
Answer: 67.3% (active)

Question: Which reporter increase does the source give for `C[C@H](CO)N1C[C@H](C)[C@@H](CN(C)CC2CCCCC2)Oc2ccc(NS(=O)(=O)c3cccs3)cc2CC1=O` here?
Answer: -1.82%

Question: For `O=C(NCC[C@@H]1CC[C@@H](NC(=O)Nc2cc(F)ccc2F)[C@H](CO)O1)Nc1ccc(Cl)cc1`, which reporter increase is on record?
Answer: 38.7%

Question: For `CCCNC(=O)[C@@H]1[C@@H](CO)[C@@H]2Cn3c(ccc(C4=CCCCC4)c3=O)[C@H]1N2CCC`, which reporter increase is on record?
Answer: 2.73%

Question: For `Cn1cnc(S(=O)(=O)N2C[C@@H](O)COC[C@H]3O[C@H](CC(=O)N4CCN(c5ccccc5)CC4)CC[C@@H]32)c1`, which reporter increase is on record?
Answer: 0.849%

Question: Which reporter increase does the source give for `C[C@@H]1CN([C@@H](C)CO)C(=O)c2cc(NC(=O)Nc3ccc4c(c3)OCO4)ccc2O[C@@H](C)CCCCO[C@H]1CN(C)C(=O)Nc1ccc(C(F)(F)F)cc1` here?
Answer: 0.715%

Question: Which reporter increase does the source give for `CO[C@@H]1CN(C)C(=O)c2cc(NS(=O)(=O)CC(F)(F)F)ccc2OC[C@H](C)N(Cc2ccccn2)C[C@@H]1C` here?
Answer: 0.135%

Question: With `O=C(NNC(=S)NC1CCCCC1)c1ccccc1Cl` as the molecule, how does the reporter increase read?
Answer: 12.8%

Question: Which reporter increase does the source give for `COc1ccc(NC(=O)N(C)C[C@@H]2OCCCC[C@H](C)Oc3ccc(NS(=O)(=O)c4c(C)noc4C)cc3C(=O)N([C@@H](C)CO)C[C@@H]2C)cc1` here?
Answer: 10.5%

Question: For `Cc1ccc(-c2noc(CNC(=O)c3ccoc3C)n2)cc1`, which reporter increase is on record?
Answer: 1.49%

Question: For `O=C(NC(Cc1c[nH]c2ccccc12)C(=O)N/N=C/c1ccc(Br)cc1)c1cccs1` (stereo unspecified), which reporter increase is on record?
Answer: 4.44%

Question: With `C[C@H](CO)N1C[C@H](C)[C@@H](CN(C)S(=O)(=O)c2ccc(F)cc2)OCCCC[C@H](C)Oc2ccc(NC(=O)CCCN(C)C)cc2C1=O` as the molecule, how does the reporter increase read?
Answer: -3.29%

Question: For `CCc1ccc(NC(=O)Cn2nnc(C(=O)NCc3ccc4c(c3)OCO4)c2N)cc1`, which reporter increase is on record?
Answer: -0.239%

Question: Which reporter increase does the source give for `COCC(=O)N(C)C[C@H]1Oc2ncc(-c3cccc(OC)c3)cc2C(=O)N([C@H](C)CO)C[C@H]1C` here?
Answer: -0.645%

Question: For `C[C@H](CO)N1C[C@H](C)[C@@H](CN(C)C(=O)Nc2ccc3c(c2)OCO3)OCCCC[C@H](C)Oc2ccc(NS(=O)(=O)c3cn(C)cn3)cc2C1=O`, which reporter increase is on record?
Answer: -2.06%

Question: Which reporter increase does the source give for `O=C(CSCc1ccc(Cl)cc1)N1CCN(Cc2ccc3c(c2)OCO3)CC1` here?
Answer: -7.9%

Question: Which reporter increase does the source give for `CCOc1cccc2cc(C(=O)OCC(=O)Nc3c(C)cccc3CC)c(=O)oc12` here?
Answer: 50.3% (active)

Question: With `Cc1ccc(OC(=O)c2c(C)nn(-c3ccccc3)c2C)cc1` as the molecule, how does the reporter increase read?
Answer: 65% (active)

Question: For `CCOc1cc(/C=C2\SC(N3CCCCC3)=NC2=O)ccc1O`, which reporter increase is on record?
Answer: 30.3%

Question: With `C[C@@H](O)C#Cc1ccc2c(c1)O[C@@H](CN(C)C)[C@@H](C)CN([C@@H](C)CO)S2(=O)=O` as the molecule, how does the reporter increase read?
Answer: -2.61%

Question: Which reporter increase does the source give for `CCCNC(=O)[C@@H]1[C@@H](CO)[C@@H]2Cn3c(ccc(-c4cccc(OC)c4)c3=O)[C@H]1N2C(=O)NCCC` here?
Answer: 1.23%

Question: With `Cc1cc(NC(=O)COc2ccccc2C#N)no1` as the molecule, how does the reporter increase read?
Answer: 70% (active)

Question: Which reporter increase does the source give for `COc1cccc(S(=O)(=O)N[C@@H]2CC[C@H](CCNC(=O)Cc3ccncc3)O[C@@H]2CO)c1` here?
Answer: 3.37%

Question: For `CCc1ccc(C(=O)COC(=O)c2ccco2)cc1`, which reporter increase is on record?
Answer: 13.9%

Question: Which reporter increase does the source give for `Oc1ccc(-n2nnnc2SCc2c(F)cccc2Cl)cc1` here?
Answer: -6.31%

Question: For `Cc1ccc(-c2cnc3c(c2)C(=O)N([C@H](C)CO)C[C@@H](C)[C@@H](CN(C)C(=O)CN(C)C)O3)cc1`, which reporter increase is on record?
Answer: -1.4%

Question: Which reporter increase does the source give for `O=C(C[C@H]1CC[C@H]2[C@@H](COC[C@@H](O)CN2S(=O)(=O)c2cccc(Cl)c2)O1)NC1CCCC1` here?
Answer: 0.9%

Question: With `O=C(C[C@H]1C=C[C@@H](NC(=O)CC2CC2)[C@H](CO)O1)NCc1ccc(-c2ccccc2)cc1` as the molecule, how does the reporter increase read?
Answer: 1.19%

Question: For `Fc1ccc2cnc(-c3ccccc3)cc2c1`, which reporter increase is on record?
Answer: 58.8% (active)

Question: With `Cc1noc(C)c1S(=O)(=O)N(C)C[C@@H]1OCCCC[C@@H](C)Oc2ccc(NC(=O)c3ccccc3)cc2C(=O)N([C@@H](C)CO)C[C@@H]1C` as the molecule, how does the reporter increase read?
Answer: 4.85%

Question: For `COc1ccc(CNC(=O)[C@H](Cc2c[nH]c3ccccc23)NC(C)=O)cc1OC`, which reporter increase is on record?
Answer: 3.18%

Question: Which reporter increase does the source give for `Cc1noc(C)c1CCC(=O)O` here?
Answer: -5.69%

Question: For `CCCNC(=O)N1[C@H](CNC(=O)c2cccc(F)c2)[C@H](c2ccccc2)[C@@H]1CO`, which reporter increase is on record?
Answer: 3.53%

Question: Which reporter increase does the source give for `COc1ccc(S(=O)(=O)Nc2ccc3c(c2)C(=O)N([C@@H](C)CO)C[C@H](C)[C@@H](CN(C)C(=O)c2ccccc2)OCCCC[C@H](C)O3)cc1` here?
Answer: -1.88%

Question: For `COCn1c(COc2ccccc2)nc2ccccc21`, which reporter increase is on record?
Answer: 80.5% (active)

Question: For `COc1ccc(C(=O)CCc2ccccc2O)c(OC)c1`, which reporter increase is on record?
Answer: 92.4% (active)

Question: With `COCC(=O)Nc1ccc2c(c1)C(=O)N(C)C[C@H](OC)[C@@H](C)CN(CC1CC1)[C@@H](C)CO2` as the molecule, how does the reporter increase read?
Answer: -0.99%

Question: Which reporter increase does the source give for `Cc1noc(C)c1S(=O)(=O)N(C)C[C@H]1OCCCC[C@@H](C)Oc2ccc(NC(=O)c3ccccc3)cc2C(=O)N([C@@H](C)CO)C[C@H]1C` here?
Answer: 5.48%

Question: For `Cn1nnc2cc(C(=O)NCCC3=CCCCC3)ccc21`, which reporter increase is on record?
Answer: -7.14%

Question: Which reporter increase does the source give for `O=C(C[C@@H]1CC[C@@H](NC(=O)C2CC2)[C@H](CO)O1)NCc1ccncc1` here?
Answer: -3.27%

Question: Which reporter increase does the source give for `CCCNC(=O)N1C[C@@H](O)COC[C@H]2O[C@H](CC(=O)N3CCC(Cc4ccccc4)CC3)CC[C@@H]21` here?
Answer: 8.61%

Question: Which reporter increase does the source give for `COc1cccc(C(=O)Nc2nc3ccc(S(C)(=O)=O)cc3s2)c1` here?
Answer: 50.7% (active)

Question: For `COc1cc2ccccc2cc1C(=O)Nc1ccccc1C`, which reporter increase is on record?
Answer: 71.4% (active)

Question: For `O=C(c1cc(COc2ccc(F)cc2F)on1)N1CCOCC1`, which reporter increase is on record?
Answer: 61.9% (active)

Question: Which reporter increase does the source give for `CCCC(=O)Nc1ccc2c(c1)OC[C@@H](C)N(Cc1ccccc1F)C[C@@H](C)[C@H](OC)CN(C)C2=O` here?
Answer: -2.03%

Question: Which reporter increase does the source give for `CCc1cc2c(=O)c(-c3nc4ccccc4n3C)c(CCCC(=O)O)oc2cc1OC(=O)C(C)(C)C` here?
Answer: 6.89%

Question: With `O=C(NC1CCCCC1)[C@@H]1[C@@H](CO)[C@@H]2Cn3c(cccc3=O)[C@@H]2N1C(=O)CC1CC1` as the molecule, how does the reporter increase read?
Answer: 0.341%

Question: With `COCCCNc1ccn2nc(-c3ccc(CC(C)C)cc3)cc2n1` as the molecule, how does the reporter increase read?
Answer: 24.7%

Question: For `Cc1ccc(NC(=O)c2ccc(Oc3ncccn3)cc2)cc1`, which reporter increase is on record?
Answer: 34%

Question: With `CC=Cc1ccc2n(c1=O)C[C@H]1[C@H](CO)[C@@H](C(=O)NC3CCCC3)N(Cc3ccncc3)[C@@H]21` (mixture of isomers) as the molecule, how does the reporter increase read?
Answer: -6.02%

Question: With `O=C(C1CCCC1)N1[C@H](CO)[C@H]2c3ccccc3N(S(=O)(=O)c3ccccc3)C[C@H]21` as the molecule, how does the reporter increase read?
Answer: -4.06%

Question: For `CN1C(=O)c2cc(NC(=O)C3CCCCC3)ccc2OC[C@H]2O[C@@H](CC(=O)NC3CCCC3)CC[C@@H]21`, which reporter increase is on record?
Answer: 0.376%

Question: For `O=C(C[C@@H]1C[C@@H]2c3cc(NC(=O)C4CCOCC4)ccc3O[C@@H]2[C@H](CO)O1)NCc1ccncc1`, which reporter increase is on record?
Answer: -0.887%

Question: With `CCS(=O)(=O)n1nc(-c2ccc(OC)cc2)nc1SC` as the molecule, how does the reporter increase read?
Answer: 55.7% (active)

Question: Which reporter increase does the source give for `NS(=O)(=O)c1ccc(CCNC(=O)c2ccc(Cl)cc2[N+](=O)[O-])cc1` here?
Answer: 0.338%

Question: With `CSc1ccccc1NC(=O)c1cc(Cl)sc1Cl` as the molecule, how does the reporter increase read?
Answer: -9.78%

Question: With `Cc1ccc(NC(=O)C(=O)NCc2ccco2)c(C)c1` as the molecule, how does the reporter increase read?
Answer: 47.2% (active)

Question: With `COC(=O)CCc1sc(Nc2ccc(Br)cc2)nc1-c1ccc(OC)cc1` as the molecule, how does the reporter increase read?
Answer: 3.71%

Question: Which reporter increase does the source give for `O=C(Nc1ccc(Cl)cc1)c1csc([C@H]2C[C@H](O)[C@@H](CO)O2)n1` here?
Answer: 67.4% (active)

Question: With `CCCC(=O)Nc1ccc2c(c1)C(=O)N(C)C[C@H](OC)[C@H](C)CN(CCc1ccccc1)[C@H](C)CO2` as the molecule, how does the reporter increase read?
Answer: -0.112%

Question: With `COc1ccc(C2CC(c3ccccc3)=NN2C(=O)c2ccc(Cl)c([N+](=O)[O-])c2)cc1` (stereo unspecified) as the molecule, how does the reporter increase read?
Answer: -0.268%

Question: With `COc1cccc(CNc2nc3nc4c(c(=O)n3[nH]2)CCC4)c1` as the molecule, how does the reporter increase read?
Answer: -1.38%

Question: Which reporter increase does the source give for `O=C(COC(=O)c1ccc2c(c1)OCCO2)NCc1ccccc1Cl` here?
Answer: -1.54%

Question: For `Cc1ccc(NC(=O)CCCNC(=O)c2ccc(Cl)cc2)cc1S(=O)(=O)N1CCCCC1`, which reporter increase is on record?
Answer: -3.1%

Question: Which reporter increase does the source give for `O=C(CC(O)(C(F)(F)F)C(F)(F)F)Nc1ccc(Cl)c(Cl)c1` here?
Answer: -47.8%

Question: With `CCCN(C)C[C@H]1OCCCC[C@@H](C)Oc2ccc(NC(=O)CCC(F)(F)F)cc2C(=O)N([C@H](C)CO)C[C@H]1C` as the molecule, how does the reporter increase read?
Answer: 3.13%

Question: With `C[C@H](CO)N1C[C@H](C)[C@H](CN(C)C(=O)C2CCOCC2)Oc2ncc(-c3ccccc3F)cc2C1=O` as the molecule, how does the reporter increase read?
Answer: -0.932%

Question: With `COc1ccc(C2=Nc3ccccc3NC(=O)C2N(C(=O)c2cc3ccccc3[nH]2)c2ccccc2)cc1` (stereo unspecified) as the molecule, how does the reporter increase read?
Answer: 47.8% (active)

Question: With `COCC1CCN(C(=O)CCc2nnc(C3(c4ccc(Cl)cc4)CCC3)o2)C1` (stereo unspecified) as the molecule, how does the reporter increase read?
Answer: 52% (active)

Question: For `CN(c1cccc(NC(=O)Nc2ccc(Cl)cc2)c1)S(C)(=O)=O`, which reporter increase is on record?
Answer: 50.6% (active)

Question: For `CO[C@H]1CN(C)C(=O)c2cc(NC(=O)NC(C)C)ccc2OC[C@H](C)N(C(=O)CN(C)C)C[C@H]1C`, which reporter increase is on record?
Answer: -0.455%
